# HepG2 viability = counter-screen for TGF-b inhibitors: cytotoxicity in HepG2 cells | HepG2 CAGA-GFP viability, ATP luminescence, 18 h | Potency, µM (series often up to 46.1 µM), inactives show top-dose activity change, negative = cytotoxicity, usual class: cytotoxic | actives 0.76% (n = 410,000) | AID 588856; note: potency is the fitted concentration of half-maximal effect
#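 CellTiter-Glo luminescence gave cytotoxicity after 18 hours at 37 degrees C. The cells were HepG2 CAGA-GFP in 1% FBS DMEM, stimulated with 500 pg/mL TGF-beta after compound addition. %Activity was normalised to no-cell wells (complete cell-killing) and DMSO (no toxicity), and curves were fitted and classified.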
# TGFb inhibitor = TGF-b pathway inhibition | HepG2 CAGA-GFP TGF-b/SMAD3 reporter, GFP fluorescence, 18 h; TGF-beta stimulated, 500 pg/mL final | Potency, µM (doses to about 46.1 µM), inactives show at the highest dose activity, negative = inhibition, most hits filed as inhibitors | actives 1.2% (n = 410,000) | AID 588855; note: potency is the fitted concentration of half-maximal effect; % is set by controls: 0 for no effect and ±100 for the full control effect; nearly all actives have a fitted effect of over 65% in size
#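 Inhibition was scored as loss of TGF-beta-induced (500 pg/mL final, 18 hours, 37 degrees C) GFP in HEPG2 cells carrying a CAGA-GFP reporter, in DMEM with 1% FBS. Well GFP was summed per cell; Activity was normalised to unstimulated and stimulated DMSO wells, then concentration-response fitting.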
# DT40 TDP1 CPT = growth inhibition of DT40 Tdp1-/-;hTDP1 cells with camptothecin (screen for TDP1 inhibitors); chicken DT40 Tdp1-/-;hTDP1 cells + 20 nM CPT, ATP luminescence, 48 h; Potency, µM (top dose mostly 46.2 µM), for inactives: top-dose activity change, negative = growth inhibition, usual class: inhibitors; actives 12% (n = 420,000); note: potency is the fitted concentration of half-maximal effect; % is set by controls: 0 for no effect and ±100 for the full control effect; nearly all actives have a fitted effect of over 55% in size
#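 Chicken DT40 Tdp1-/- cells stably complemented with human TDP1 were seeded at 400 cells/well in medium containing 20 nM camptothecin, exposed to pin-transferred compounds, and grown at 37 °C for at least 48 hr. Viability was read as ATP luminescence.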
# IL-1B inflam inh = inflammasome signaling inhibition, IL-1 beta readout. THP-1 LPS/ATP IL-1B secretion, AlphaLISA, 16 h; active compounds read low. activity change, % at 57.5 µM. actives 4.7% (n = 360,000); in the data active = activity change below about -50%; inconclusive = mostly about -30% to -49%; note: % is set by controls: 0 for no effect and ±100 for the full control effect
#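 THP-1 cells pretreated 1 hr with compounds (up to 57.5 uM final), then stimulated with LPS (250 ng/mL final) plus ATP (1.25 mM final); secreted IL-1B measured by AlphaLISA after 16 hr, decreased signal indicating inhibition.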
# DT40 TDP1 no CPT = qHTS for Inhibitors of human tyrosyl-DNA phosphodiesterase 1 (TDP1): qHTS in cells in absence of CPT; actives 15% (n = 420,000); AID 686978, 2013; DT40 Tdp1-/- hTDP1 cells, no CPT, ATP luminescence, 48 h; Potency, µM (doses to about 46.2 µM), for inactives: at the top dose activity change, negative = growth inhibition, hits mostly inhibitors; note: potency is the fitted concentration of half-maximal effect; % is set by controls: 0 for no effect and ±100 for the full control effect; nearly all actives have a fitted effect of over 55% in size
#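 Cells were dispensed at 400 per well, compounds added by pin tool, plates incubated ≥48 hr at 37 °C, then CellTiter-Glo added for 30 min at room temperature before luminescence reading. Line: DT40 Tdp1-/- complemented with hTDP1; camptothecin omitted.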
# TDP1 block = inhibitors of human tyrosyl-DNA phosphodiesterase TDP1; recombinant TDP1, AlphaScreen DNA substrate cleavage; Potency, µM (titrated, usually from 130 µM), without a hit: at the highest dose activity change, negative = inhibition, actives largely listed as inhibitors; Q9NUW8; actives 0.28% (n = 350,000); note: potency is the fitted concentration of half-maximal effect; % is set by controls: 0 for no effect and ±100 for the full control effect; nearly all actives have a fitted effect of over 40% in size
# Target sequence (Q9NUW8 whole entry, looked up): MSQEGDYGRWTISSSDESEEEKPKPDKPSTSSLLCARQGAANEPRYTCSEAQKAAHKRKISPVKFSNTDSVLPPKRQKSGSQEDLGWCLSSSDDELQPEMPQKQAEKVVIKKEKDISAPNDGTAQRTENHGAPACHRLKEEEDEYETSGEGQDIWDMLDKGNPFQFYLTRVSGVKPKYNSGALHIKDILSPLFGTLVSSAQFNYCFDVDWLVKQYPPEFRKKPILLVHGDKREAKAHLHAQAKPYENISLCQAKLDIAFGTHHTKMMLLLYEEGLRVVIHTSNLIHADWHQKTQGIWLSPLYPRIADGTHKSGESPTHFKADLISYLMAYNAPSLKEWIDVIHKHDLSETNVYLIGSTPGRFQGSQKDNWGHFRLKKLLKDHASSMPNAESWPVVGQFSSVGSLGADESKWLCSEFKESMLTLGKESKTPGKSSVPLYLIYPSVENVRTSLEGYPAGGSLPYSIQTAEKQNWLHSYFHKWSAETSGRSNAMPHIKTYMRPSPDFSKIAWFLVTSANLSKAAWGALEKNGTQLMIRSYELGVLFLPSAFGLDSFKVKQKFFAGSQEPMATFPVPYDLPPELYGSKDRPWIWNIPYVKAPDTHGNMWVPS
#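 Here, a 5' biotin and 3' phosphotyrosine-FITC DNA oligonucleotide reports Tdp1 activity: intact substrate bridges AlphaScreen beads, while cleavage leaves a 3' phosphate and drops signal. All incubations at room temperature.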
# Active calls of the source: *; ? = inconclusive; . = no result given; [ ] = another dose, or the depositor's remark. Compounds with a hit are over-represented: about 19% of the library has one in this group of screens. Unless noted, calls come from the whole dose curve; as a rule, active = well fitted curve in the direction sought with a large enough effect; inconclusive = small, poorly fitted or top-dose-only effect, or another doubt; inactive = no such curve, though single readings can be large; an effect the other way counts as inactive or inconclusive.
SMILES,HepG2 viability,TGFb inhibitor,DT40 TDP1 CPT,IL-1B inflam inh,DT40 TDP1 no CPT,TDP1 block
COc1ccc(-c2n[nH]c3c2cnc2cc(OC)c(OC)cc23)cc1,2.7%,2.5%,-13.8%,.,-21.7%,1.2%
O=C1CSC(=S)N1N=Cc1ccc(Cl)cc1Cl,-3.8%,1.3%,?,9.8,20.6µM*,.
CCOc1ccc(OCCNC(=O)c2ccc3c(c2)nnn3CC)cc1,-12.3%,-5.4%,-25.8%,19.8,-8.1%,-0.1%
O=C(NCCc1ccccc1)c1ccc2c(c1)N(Cc1c(F)cccc1Cl)C(=O)CS2,-11.1%,?,14.6µM*,.,9.2µM*,2.9%
COc1ccc(C)cc1NC(=O)Nc1cccc(-c2noc(C)n2)c1,-28.6%,-13.7%,?,.,?,-1.1%
CC(OC(=O)c1cccc(O)c1)C(=O)N(C)Cc1ccccc1 (stereo not given),24.3%,21.0%,-26.2%,-10.7,-8.1%,.
COc1ccc(/C=N/NC(=S)Nc2ccccc2)cc1COc1ccc(Br)cc1,-34.3%,-17.4%,14.6µM*,39.2,?,.
COc1ccccc1CNC(=O)Cn1cc2c(n1)-c1c(oc(C(=O)N3CCOCC3)c1C)CC2,-3.5%,-23.5%,?,.,23.1µM*,-2.6%
CC(=O)c1ccc(S(=O)(=O)N2CCN(c3nc(-c4cccs4)nc4ccccc34)CC2)cc1,-14.5%,-0.2%,-30.0%,.,?,0.8%
CS(=O)(=O)c1ccc(C(=O)Nc2ccc(S(=O)(=O)N3CCCCC3)cc2)cc1,-4.4%,?,?,2.6,?,7.4%
CC1CCN(C(=O)CSc2nnc3ccc(-c4cccnc4)nn23)CC1,-39.5%,0.0%,0.9%,-57.1*,-24.5%,.
CC(C)N(c1ccc(C=O)cc1)C(C)C,6.7%,-0.1%,-29.0%,.,-2.4%,.
Cn1c(C(=O)NC2CC2)cc2c(=O)n(C)c3ccccc3c21,-6.2%,-6.6%,?,-63.3*,?,4.9%
CCn1cc(C(=O)N2CCN(c3cc(Cl)ccc3C)CC2)c2cc(OC)c(OC)cc2c1=O,-23.0%,?,11.6µM*,.,?,11.0%
CCOc1cc(/C=C/c2cc(C(=O)O)c3ccccc3n2)ccc1OC,5.3%,11.9%,4.4%,24.7,-17.3%,-4.3%
O=C(/C=C\c1ccccc1)NC1CC(=O)N(c2ccccc2)C1 (stereo not given),1.7%,1.1%,-16.2%,.,-6.7%,0.0%
O=C(c1ccc(Cl)c(S(=O)(=O)N2CCOCC2)c1)N1CCN(c2ccccn2)CC1,2.0%,11.9%,-3.4%,5.3,?,2.5%
CC(=O)c1cccc(NC(=O)C2CCN(c3ncnc4c3nc3n4CCCCC3)CC2)c1,-25.1%,17.8µM*,?,.,?,-1.2%
COc1cccc(/C=C/C(=O)OCC(=O)N2c3ccccc3CC2C)c1OC (stereo not given),-0.5%,?,2.9%,10.1,4.0%,-0.2%
Cc1cc(C(=O)CSc2nnnn2-c2ccc(O)cc2)c(C)n1Cc1ccc2c(c1)OCO2,-0.7%,?,?,-8.2,?,3.3%
O=C(NCc1ccc(F)cc1)c1cc(C2CCCCN2C(=O)c2ccc(Cl)cc2)on1 (stereo not given),-20.0%,?,?,0.0,14.6µM*,.
COc1ccc(S(=O)(=O)N(C)c2ccc(C(=O)N3CCN(c4ccccc4)CC3)cc2)cc1OC,-18.1%,0.0%,14.6µM*,-25.6,16.4µM*,4.1%
Cc1ccc(NC(=S)NCCC(c2ccccc2)c2ccccc2)c(C)c1,-16.4%,?,23.1µM*,-4.3,16.4µM*,7.9%
O=C(CCNC(=O)c1ccco1)Nc1ccc(OC(F)F)cc1,1.0%,-1.8%,-11.2%,-3.3,-0.5%,0.8%
Cc1ccc(C(=O)CSc2nnc3n2CCCCC3)s1,6.9%,-0.4%,1.6%,-6.2,3.7%,1.1%
